A selection: hits, their analogues and other compounds. The true share with any hit is near 4.6%.
TRHR ag – activates the human TRH receptor. P34981. TRHR cells, calcium flux fluo-8, FDSS agonist mode. activation, % at 2 µM. hit rate 0.18% among 360,000. AID 493084
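Agonist-mode FDSS calcium read (Ex 480/Em 530, 1 s cycles) in 1536-well TRHR cells with fluo-8 dye, after 10-cycle baseline and 23 nL compound addition; TRH at EC20 (10 nM final) added afterwards for the enhancer phase.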
D1 PAM – enhances dopamine response at the human D1 receptor. AID 504651. potentiation, % at 10 µM. P21728. hit rate 0.036% among 360,000. HEK293 TREx D1 cells, calcium flux, dopamine EC20 potentiation; in the data active means potentiation above about 30%
Target sequence (P21728 whole entry, looked up): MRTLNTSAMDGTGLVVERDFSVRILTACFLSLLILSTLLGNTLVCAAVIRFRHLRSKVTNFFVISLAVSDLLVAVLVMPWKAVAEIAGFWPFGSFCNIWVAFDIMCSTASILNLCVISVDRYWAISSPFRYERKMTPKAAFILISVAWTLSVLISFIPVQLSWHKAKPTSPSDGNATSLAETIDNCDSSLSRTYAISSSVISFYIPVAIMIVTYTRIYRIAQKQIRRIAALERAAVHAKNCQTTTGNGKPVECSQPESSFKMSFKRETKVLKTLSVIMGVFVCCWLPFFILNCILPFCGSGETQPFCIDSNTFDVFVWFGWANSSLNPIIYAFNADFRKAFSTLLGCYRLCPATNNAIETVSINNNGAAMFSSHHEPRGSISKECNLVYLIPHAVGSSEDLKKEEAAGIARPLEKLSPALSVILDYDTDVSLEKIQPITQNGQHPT
D1 antagonist – antagonists of human D1 dopamine receptor; P21728; HEK293 TREx D1 cells, calcium flux, dopamine EC80; active compounds read low; activity change, negative = inhibition, % at 10 µM; hit rate 3.2% among 360,000; in the data active means activity change below about -30%
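Using tetracycline-induced force-coupled D1 Hek293 cells and a calcium dye, signals were followed for 180 s after compound, then for 180 s after EC80 dopamine, to detect inhibitors.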
TRHR enhancer – allosteric enhancers of human TRH receptor; TRHR cells, fluo-8 calcium fluorescence, EC20 TRH enhancement; enhancement, % at 2 µM; hit rate 0.66% among 360,000; in the data active means enhancement above about 30%
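TRHR-expressing cells loaded with fluo-8 calcium dye were read kinetically (ex 480/em 530) during compound addition, then stimulated with an EC20 of TRH (10 nM final). Enhancement of the Gq-mediated intracellular calcium response was scored.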
D1 ag – activates the human D1 dopamine receptor. P21728. HEK293 T-REx D1 cells, calcium flux, agonist mode. activation, % at 2 µM. hit rate 1% among 360,000. AID 504660
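Inducible HEK293 T-REx D1 cells, force-coupled to calcium signalling, were plated at 4000 cells/well with tetracycline and held overnight at 30 C. After no-wash calcium dye loading, compound-evoked calcium rise over 180 s flagged agonists.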
Numbers stand for hits. Unless noted, no stated cut-off is given here; in the data, active means activation above about 30%; inactive means the rest.

How did CSc1ncc(CN2CCCCC2C(=O)Nc2ccc(Oc3ccccc3)nc2)cn1 (stereo unspecified) do in these assays?
TRHR ag: inactive; D1 PAM: inactive; D1 antagonist: -31; TRHR enhancer: inactive; D1 ag: inactive

Results for CN1CCC(Oc2ccccc2Sc2ccc(C(F)(F)F)cc2)CC1 ?
TRHR ag: inactive; D1 PAM: inactive; D1 antagonist: -58.3; TRHR enhancer: inactive; D1 ag: 52.4

How did N#C/C(=N\Nc1ccccc1)C(N)=S do in these assays?
TRHR ag: inactive; D1 PAM: inactive; D1 antagonist: inactive; TRHR enhancer: inactive; D1 ag: inactive

Results for COc1ccccc1N(CC(=O)Nc1ccccc1C(F)(F)F)S(=O)(=O)c1ccc(C)cc1 ?
TRHR ag: inactive; D1 PAM: inactive; D1 antagonist: inactive; TRHR enhancer: inactive; D1 ag: inactive

How did OCCCNc1ncnc2c1cnn2-c1ccc(Cl)cc1 do in these assays?
TRHR ag: inactive; D1 PAM: inactive; D1 antagonist: -36; TRHR enhancer: inactive; D1 ag: inactive

What do the screens show for `O=C(c1ccc(S(=O)(=O)Nc2cccc(C(F)(F)F)c2)cc1)N1CCOCC1`?
TRHR ag: inactive; D1 PAM: inactive; D1 antagonist: inactive; TRHR enhancer: inactive; D1 ag: inactive

How did O=C(Nc1cc(C(F)(F)F)ccc1Cl)C(O)Cc1ccccc1 (stereo unspecified) do in these assays?
TRHR ag: inactive; D1 PAM: inactive; D1 antagonist: inactive; TRHR enhancer: inactive; D1 ag: inactive

Results for O=C(Nc1ccc(-c2nc3ccccc3s2)cc1)c1cc(-n2cnnc2)ccc1Cl ?
TRHR ag: inactive; D1 PAM: inactive; D1 antagonist: -42; TRHR enhancer: inactive; D1 ag: inactive

How did Cc1ccc(Cn2c(CN3CCC(C(=O)NCCc4ccccc4)CC3)cc3ccccc32)cc1 do in these assays?
TRHR ag: inactive; D1 PAM: inactive; D1 antagonist: inactive; TRHR enhancer: inactive; D1 ag: 43

Results for COc1ccc(/C(O)=C2\C(=O)C(=O)N(Cc3ccco3)C2c2cc(OC)ccc2OC)cc1 (stereo unspecified) ?
TRHR ag: inactive; D1 PAM: inactive; D1 antagonist: -30.5; TRHR enhancer: inactive; D1 ag: inactive

How did CC(=O)N1c2ccccc2C(C)(c2ccc(C)cc2)CC1(C)C (stereo unspecified) do in these assays?
TRHR ag: inactive; D1 PAM: inactive; D1 antagonist: inactive; TRHR enhancer: inactive; D1 ag: 55.5

Results for COc1ccccc1CCNC(=O)C(=O)NCC(c1cccs1)S(=O)(=O)c1ccc(C)cc1 (stereo unspecified) ?
TRHR ag: inactive; D1 PAM: inactive; TRHR enhancer: inactive; D1 ag: inactive

How did CCOC(=O)CSc1nc2ccc(N)cc2s1 do in these assays?
TRHR ag: inactive; D1 PAM: inactive; D1 antagonist: inactive; TRHR enhancer: inactive; D1 ag: inactive

How did CCOC(=O)c1ccccc1NC(=O)N1CCOc2ccc(Cl)cc21 do in these assays?
TRHR ag: inactive; D1 PAM: inactive; D1 antagonist: inactive; TRHR enhancer: inactive; D1 ag: inactive

What do the screens show for `Cc1nn(-c2ccccc2)c(Cl)c1/C=N/Nc1ccc(Cl)c(C(=O)O)c1`?
TRHR ag: inactive; D1 PAM: inactive; D1 antagonist: inactive; TRHR enhancer: inactive; D1 ag: inactive

How did CCC(=O)Nc1ccc(NC(=O)c2ccc3ccccc3c2)cc1 do in these assays?
TRHR ag: inactive; D1 PAM: inactive; D1 antagonist: inactive; TRHR enhancer: inactive; D1 ag: inactive

What do the screens show for `CS(=O)(=O)c1ncc(Cl)c(C(=O)N(Cc2ccc(Cl)cc2)Cc2ccco2)n1`?
TRHR ag: inactive; D1 PAM: inactive; D1 antagonist: -63.1; TRHR enhancer: inactive; D1 ag: inactive

Results for CC1=C(c2ccc(C)cc2)S(=O)(=O)N(Cc2ccc(C(=O)Nc3ccc(C)c(F)c3)cc2)C1=O ?
TRHR ag: inactive; D1 PAM: inactive; D1 antagonist: inactive; TRHR enhancer: inactive; D1 ag: inactive

Results for CCCCOc1ccc(/C(O)=C2/C(=O)C(=O)N(CCCOC)C2c2ccncc2)cc1C (stereo unspecified) ?
TRHR ag: inactive; D1 PAM: inactive; D1 antagonist: -38; TRHR enhancer: inactive; D1 ag: inactive

What do the screens show for `Cc1ccc(CSc2nnc(SCC(=O)N/N=C/C=C/c3ccccc3[N+](=O)[O-])s2)cc1`?
TRHR ag: inactive; D1 PAM: inactive; D1 antagonist: inactive; TRHR enhancer: inactive; D1 ag: inactive

What do the screens show for `Cc1cccc(C(=O)NC(=S)NNC(=O)COc2c(C)cccc2C)c1`?
TRHR ag: inactive; D1 PAM: inactive; D1 antagonist: inactive; TRHR enhancer: inactive; D1 ag: 137

Results for CCCOP(=O)(OCCC)C(Nc1ccc(C(C)C)cc1)c1ccc([N+](=O)[O-])cc1 (stereo unspecified) ?
TRHR ag: inactive; D1 PAM: inactive; D1 antagonist: -33; TRHR enhancer: inactive; D1 ag: inactive

Results for Cc1nn(CC(=O)NCC(C)c2ccccc2)c(=O)c2cc3ccccc3n12 (stereo unspecified) ?
TRHR ag: inactive; D1 PAM: inactive; D1 antagonist: inactive; TRHR enhancer: inactive; D1 ag: inactive

How did O=C(COC(=O)Cc1c[nH]c2ccccc12)Nc1c(Cl)cccc1C(F)(F)F do in these assays?
TRHR ag: inactive; D1 PAM: inactive; D1 antagonist: inactive; TRHR enhancer: inactive; D1 ag: inactive

What do the screens show for `COc1ccc(CNCc2ccco2)cc1OCc1ccccc1`?
TRHR ag: inactive; D1 PAM: inactive; D1 antagonist: inactive; TRHR enhancer: inactive; D1 ag: 44.1

Results for COc1ccc(Cl)c(NC(=O)NCCN2CCN(c3ccccc3)CC2)c1 ?
TRHR ag: inactive; D1 PAM: inactive; D1 antagonist: -65.1; TRHR enhancer: inactive; D1 ag: inactive

How did Cc1cc(C)cc(NC(=O)CCCn2c(=O)c3cccn3c3ccccc32)c1 do in these assays?
TRHR ag: inactive; D1 PAM: inactive; D1 antagonist: -71; TRHR enhancer: inactive; D1 ag: inactive

What do the screens show for `CC1CCc2cc(F)cc3c(O)c(C(=O)NCC4CCCO4)c(=O)n1c23` (stereo unspecified)?
TRHR ag: inactive; D1 PAM: inactive; D1 antagonist: -77; TRHR enhancer: inactive; D1 ag: inactive

What do the screens show for `CCc1nn2c(=O)cc(COC(=O)CNC(=O)COc3ccc(C)cc3)nc2s1`?
TRHR ag: inactive; D1 PAM: inactive; D1 antagonist: -52; TRHR enhancer: inactive; D1 ag: inactive

What do the screens show for `CC12CCC(=O)N1C(C(=O)NNC(=O)c1ccccc1F)CS2` (stereo unspecified)?
TRHR ag: inactive; D1 PAM: inactive; D1 antagonist: inactive; TRHR enhancer: inactive; D1 ag: inactive

How did Cc1c(CCOC(=O)CC23CC4CC(CC(C4)C2)C3)sc[n+]1Cc1ccccc1 do in these assays?
TRHR ag: inactive; D1 PAM: inactive; D1 antagonist: inactive; TRHR enhancer: inactive; D1 ag: inactive

What do the screens show for `Cc1ccc(NC(=O)c2sc3nc(C)cc(C)c3c2N)cc1`?
TRHR ag: inactive; D1 PAM: inactive; D1 antagonist: inactive; TRHR enhancer: inactive; D1 ag: inactive

High-throughput results (PubChem BioAssay)
